From PubChem
ELG1 genotox – qHTS screen for small molecules that induce genotoxicity in human embryonic kidney (HEK293T) cells expressing luciferase-tagged ELG1; HEK293T ELG1-luciferase reporter, luminescence, 16 h; actives 1.3% (n = 330,000); Potency, µM (top dose mostly 46 µM), for the others: at the highest dose activity change, positive = activation, usual class: activators; further: % of control where 0% means no effect; nearly all actives have a fitted effect of over 60% in size
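Genotoxicity was scored as increased ELG1-luciferase reporter signal, measured by ONE-Glo luminescence (30 min, room temperature). Compound or vehicle exposure of the HEK293T reporter cells lasted 16 hr at 37°C.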
Rab9 prom act – qHTS Assay for Rab9 Promoter Activators; Huh7 Rab9 promoter-luciferase reporter, luminescence, 24 h; Potency, µM (highest dose often 9.22 µM), for the others: at the top dose activation, negative = inhibition, usual class: activators; actives 2.8% (n = 320,000); AID 485297, 2010; further: % of control where 0% means no effect; nearly all actives have a fitted effect of over 60% in size
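Steps: seed 1500 Huh7 Rab9-luc cells per well, rest 2 h at 37 °C; add compound in DMSO; incubate 24 h; add luciferase reagent, 10 min ambient; read luminescence.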
FLuc counter – qHTS profiling assay for firefly luciferase inhibitor/activator using purifed enzyme and Km concentrations of substrates (counterscreen for miR-21 project); Luciferin 4-monooxygenase (Photinus pyralis), P08659; purified FLuc, Km substrates, luminescence inhibition; Potency, µM (top dose mostly 57.5 µM), inactives show at the top dose activity change, negative = inhibition, usual class: inhibitors; actives 6.9% (n = 360,000);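 further: plate controls were vehicle for no effect and reference inhibitor for full effect; nearly all actives have a fitted effect of over 55% in size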
Target sequence (P08659 whole entry, looked up): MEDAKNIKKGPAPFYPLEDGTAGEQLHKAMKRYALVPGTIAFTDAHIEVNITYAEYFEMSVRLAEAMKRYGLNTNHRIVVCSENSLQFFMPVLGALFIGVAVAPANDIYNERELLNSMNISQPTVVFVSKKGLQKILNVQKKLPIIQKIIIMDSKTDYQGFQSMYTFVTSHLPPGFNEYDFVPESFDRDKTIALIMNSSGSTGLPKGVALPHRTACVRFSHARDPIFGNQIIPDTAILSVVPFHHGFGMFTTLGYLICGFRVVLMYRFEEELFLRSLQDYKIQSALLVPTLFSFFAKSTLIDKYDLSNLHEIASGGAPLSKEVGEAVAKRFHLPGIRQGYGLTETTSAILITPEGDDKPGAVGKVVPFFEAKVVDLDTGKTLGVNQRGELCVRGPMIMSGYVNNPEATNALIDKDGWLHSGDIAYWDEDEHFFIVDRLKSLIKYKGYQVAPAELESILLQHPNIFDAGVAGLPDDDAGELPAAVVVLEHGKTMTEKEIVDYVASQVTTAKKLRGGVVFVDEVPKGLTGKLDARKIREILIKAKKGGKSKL
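Purified P. pyralis luciferase, 10 nM final, with Km-level 10 uM D-luciferin and 10 uM ATP in 50 mM Tris acetate pH 7.5, 10 mM Mg acetate, 0.01% Tween-20, 0.05% BSA; 6-point qHTS titration about 60 µM downward; luminescence read.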
KinaseGlo FLuc – Counterscreen for Luciferase (Kinase-Glo TM) Inhibition; Luciferin 4-monooxygenase (Photuris pensylvanica), Q27757; Kinase-Glo luciferase, ATP luminescence, 8 min; Potency, µM (series often up to 38.3 µM), without a hit: top-dose activity change, negative = inhibition, usual class: inhibitors; actives 0.28% (n = 200,000); AID 1379, 2008; further: on the % scale 0 is the no-effect control and ±100 the full control effect; nearly all actives have a fitted effect of over 60% in size
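Kinase-Glo luciferase light output from ATP and luciferin was measured with 10 uM ATP, within the enzyme's linear range. Buffer: 50 mM imidazole pH 7.2, 50 mM KCl, 7 mM MgCl2, 0.01% Tween 20, 0.05% BSA; luminescence read after 8 min at ambient temperature.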
NPC1 prom act – qHTS Assay for NPC1 Promoter Activators; Potency, µM (doses to about 9.22 µM), without a hit: top-dose activation, most hits filed as activators; actives 2.4% (n = 320,000); AID 485313, 2010; Huh7 NPC1 promoter luciferase reporter, 24 h; further: % of control where 0% means no effect; nearly all actives have a fitted effect of over 60% in size
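Compounds in DMSO were transferred onto Huh7 NPC1-luciferase reporter cells pre-incubated 2 h; after 24 h at 37 °C, Amplite reagent was dispensed and luminescence recorded 10 min later.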
SMN2 splice enh – qHTS Assay for Enhancers of SMN2 Splice Variant Expression; HEK293 SMN2-luciferase splicing reporter, luminescence, 30-36 h; Potency, µM (series often up to 46.1 µM), without a hit: at the top dose activity change, positive = activation, most hits filed as activators; actives 2.8% (n = 210,000); further: % of control where 0% means no effect; nearly all actives have a fitted effect of over 55% in size
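qHTS luciferase splicing reporter: luminescence rises when SMN2 exon 7 is included in transfected HEK293 cells. Compound exposure lasted 30-36 h at 37C, with 4.5 mM final sodium butyrate as control, followed by a ONE-Glo read.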
* hit, by the source's call; ? = inconclusive; nt = no result shown; [ ] = another dose, or the depositor's remark. In the library only some 7.5% were active in any assay of this set; here they are far more common. The call rests on the fitted dose curve; in most records, active means well fitted curve in the direction sought with a large enough effect; inconclusive means small, poorly fitted or top-dose-only effect, or another doubt; inactive means no such curve, though single readings can be large; an effect the other way counts as inactive or inconclusive. Potency means the concentration at half of the fitted maximal effect.

SMILES	ELG1 genotox	Rab9 prom act	FLuc counter	KinaseGlo FLuc	NPC1 prom act	SMN2 splice enh
COCCn1c(C)cc(C(=O)CSc2ncn[nH]2)c1C	11.8%	28.9%	?	3.5%	3.8%	5.62µM*
CCN1C(=O)/C(=C\c2cccc(OC(=O)c3ccco3)c2)SC1=S	3.7%	3.6%	4.6%	nt	-5.5%	nt
CSc1ccc(/C=N/Nc2ccc(Cl)c(C(=O)O)c2)cc1	?	?	0.536µM*	2.2%	0.1µM*	1.78µM*
Cc1ccc(-n2ncc(C(=O)Nc3ccc4c(c3)OCO4)c2C2CCN(C(=O)OC(C)(C)C)CC2)c(C)c1	nt	nt	-18.5%	nt	nt	nt
CC1CCCN(C(=O)COC(=O)c2n[nH]c3ccccc23)C1 (stereo not drawn)	23.1µM*	?	16.9µM*	-2.8%	?	25.5%
O=C(/C=C/c1ccco1)Nc1cccc(S(=O)(=O)N2CCOCC2)c1	0.7%	?	16.9µM*	0.2%	11.7%	16.4%
Cc1nc(SCc2cccc(C(=O)O)c2)nc2c1CCCC2	-5.0%	3.0%	8.49µM*	-2.1%	20.6%	4.47µM*
O=C(Nc1cc(Cl)ccc1N1CCOCC1)c1ccc2c(c1)OCCO2	-1.5%	-6.4%	?	1.0%	0.4%	-11.0%
CCOCCn1cnc2sc(C(=O)Nc3nc(C)c(C(=O)OCC)s3)c(C)c2c1=O	12.0%	1.9%	2.39µM*	-2.0%	-9.1%	-11.6%
CCn1cnc2c(=O)oc3ccc(S(=O)(=O)Nc4ccc(OC)cc4)cc3c21	nt	nt	1.4%	nt	nt	-1.7%
O=C(C[n+]1cc(-c2ccc(F)cc2)n2c1CCC2)N1c2ccccc2Sc2ccccc21	?	2.82µM*	2.39µM*	-2.3%	?	76.2%
COc1ccc(C(=O)NNc2ncnc3c2cnn3-c2ccccc2)cc1	nt	nt	-8.8%	nt	nt	nt
Cc1ccc(C#N)c(SCc2nnc(-c3ccc(Cl)cc3)o2)n1	?	0.8%	0.426µM*	1.9%	-1.5%	-82.4%
CCCc1nn(C)c(C(=O)Nc2ccc(C)c(C)c2)c1Cl	?	3.16µM*	10.7µM*	1.7%	?	6.31µM*
Cc1cccc(C)c1Nc1oc(-c2ccccc2)nc1-c1ccccc1F	nt	nt	nt	-4.4%	nt	28.8%
CC(=O)N1c2c(cc(Br)cc2S(=O)(=O)N2CCN(c3ccccc3F)CC2)CC1C (stereo not drawn)	-19.4%	-1.5%	-0.3%	nt	-3.7%	nt
CSc1nc2ccc(NC(=O)c3cccs3)cc2s1	16.7%	nt	nt	nt	nt	nt
COc1ccc2c(c1)c(=O)oc1c(C)c(OC(C)C(=O)NCC3CCC(C(=O)O)CC3)ccc12 (stereo not drawn)	9.1%	4.9%	15.1µM*	nt	7.8%	nt
CC1=NN(c2nc3ccccc3[nH]2)C(=O)/C1=C/N(C)C	-9.7%	1.41µM*	2.13µM*	1.58µM*	1.78µM*	nt
Cc1cc(-c2ccccc2)nc(N/N=C/c2ccco2)n1	6.8%	?	12µM*	-2.1%	?	12.6%
O=C(NC1CCCCC1)c1cc(-c2cccc(Cl)c2)on1	?	?	-13.2%	nt	?	nt
CN1CCc2c(sc3c2C(=O)NC(c2ccccc2)N3)C1 (stereo not drawn)	0.2%	10.9%	?	-2.2%	4.4%	13.4%
c1coc(C2Nc3ccccc3-c3nc4ccccc4n32)c1 (stereo not drawn)	?	?	21.3µM*	-8.2%	?	17.8µM*
CC/C(=N\NC(=O)c1nnn(-c2nonc2N)c1-c1cccc(OC)c1)c1ccc(C)cc1	-3.8%	-5.8%	-0.5%	nt	-5.7%	nt
O=C(NCCc1ccccc1)c1ccc2c(c1)S(=O)(=O)c1cc(Cl)ccc1C2=O	-3.6%	-5.2%	2.3%	nt	-2.3%	nt
SMILES	ELG1 genotox	Rab9 prom act	FLuc counter	KinaseGlo FLuc	NPC1 prom act	SMN2 splice enh
CC(=O)c1cccc(NC(=O)C(OC(=O)/C=C/c2ccc3c(c2)OCO3)c2ccccc2)c1 (stereo not drawn)	27.4%	1.0%	13.5µM*	-3.7%	7.1%	0.3%
Cc1[nH]c2ccccc2c1/C=N/Nc1ccccc1[N+](=O)[O-]	13.9%	?	16.9µM*	-29.3%	8.0%	1.3%
Cc1cc(OCc2nc(-c3cccs3)no2)cc(C)c1Cl	9.1%	7.2%	?	-0.2%	9.7%	-6.0%
Cc1noc(C)c1S(=O)(=O)N(CC(=O)NCCc1ccc(Cl)cc1)c1ccc(C(C)C)cc1	nt	nt	1.8%	nt	nt	4.2%
Cc1oncc1C(=O)Nc1ccc2ccccc2c1	?	?	19µM*	nt	?	nt
Cc1ccc(NC(=O)CSCC(=O)N(C)CC(=O)Nc2ccccc2C(F)(F)F)cc1	-1.3%	-6.8%	2.2%	nt	-4.5%	nt
Cc1cccc(C)c1NC(=O)CCSc1nc(-c2ccc3c(c2)OCO3)cc(C(F)(F)F)n1	nt	nt	1.4%	nt	nt	-8.6%
O=C(CCCCCN1C(=O)c2cccc3cccc(c23)C1=O)NC1CCS(=O)(=O)C1 (stereo not drawn)	5.3%	-2.2%	15.1µM*	nt	-4.9%	nt
Cc1ccc(COn2c(-c3ccc(Cl)cc3)nc3ccc([N+](=O)[O-])cc32)cc1	17.3%	?	16.9µM*	-6.7%	?	?
COC(=O)c1ccccc1NC(=O)COc1ccccc1	15.7%	6.5%	?	9.2%	6.9%	8.1%
CCC(=O)N1CCc2cc(Br)cc(S(=O)(=O)N3CCCC(C(=O)Nc4cccc(Cl)c4C)C3)c21 (stereo not drawn)	nt	nt	4.0%	nt	nt	7.7%
N/C(=N\OC(=O)CC1CCCCC1)c1ccc(Cl)cc1	?	-5.1%	7.57µM*	nt	4.0%	nt
CC(C)C(NC(=O)c1ccccc1F)C(=O)OCC(=O)c1ccc(F)cc1 (stereo not drawn)	6.6%	?	3.01µM*	-10.4%	0.6%	-2.1%
CS(=O)(=O)N1CCN(c2nc(-c3ccccc3)cs2)CC1	?	-0.3%	?	-2.2%	14.1%	8.7%
Cc1nc2ccccn2c1C(=O)N/N=C/c1cc(C)n(-c2ccc(Cl)cc2)c1C	-2.6%	-0.4%	21.3µM*	-2.3%	-3.5%	-63.4%
Cc1ccc(-c2cc(C(=O)NCc3cccnc3)no2)cc1	13µM*	?	10.7µM*	4.4%	?	21.7%
Fc1ccccc1NC(=S)Nc1ccc(Br)cc1	0.4%	2.2%	?	nt	-4.2%	nt
Cc1ccc(C)c(NC(=O)CN2C(=O)COc3ccc(S(=O)(=O)N4CCCC4)cc32)c1	-0.2%	-2.2%	1.8%	nt	-2.4%	nt
CC(C)(C)c1csc(NNC(=O)c2ccc(Br)cc2)n1	9.1%	7.5%	?	1.3%	14.4%	-61.5%
N/C(=N/OCC(=O)Nc1cccc2ccccc12)c1nonc1N	-2.2%	0.6%	-6.2%	-2.9%	2.8%	-11.3%
Cc1cc(Br)ccc1OCc1nc(-c2cccnc2)no1	20.6µM*	?	?	-3.1%	29.1%	?
